System: ROCK2
Conditions: concentration: 1 μM, replicates: in singlicate; n = 1
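Also: KINOMEscan kinase panel screen.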

Row | Compound | %Inh
1 | Cc1ccc(Nc2ccnc(Nc3ccc(C)c(F)c3)n2)cc1O.Cl [GW582868] | 16%
2 | O=C(Nc1c(F)cccc1F)c1cc(C(=O)c2ccccc2F)c[nH]1 [GSK1326180] | 9%
3 | COc1cccc(CC(=O)N2CCc3cc(-c4cn(C)c5ncnc(N)c45)ccc32)c1 [GSK2608899] | 5%
4 | Cl.N#CCc1ccc(Nc2nccc(Nc3ccc(Oc4ccccc4)cc3)n2)cc1 [GW639905] | 34%
5 | Nc1ncc(-c2ccc3nccc(-c4ccncc4)c3c2)cc1S(=O)(=O)N1CCCCC1 [GSK1693850] | 13%
6 | COc1cc(Nc2nccc(N3CCC(NS(=O)(=O)c4ccc(NC(C)=O)cc4)CC3)n2)cc(OC)c1OC [GSK1379825] | 26%
7 | COc1cccc2c(-c3ccncc3)c(-c3ccc(F)cc3)nn12 [GW468513] | 28%
8 | CCn1cnc2c(NCc3ccccc3)ncnc21 [SKF-96418] | 16%
9 | COc1cccc(-c2nc(-c3ccccc3)[nH]c2-c2ccncc2)c1 [SB-610250] | 13%
10 | COc1cc(Nc2ccnc3cc(-c4ccncc4)ccc23)cc(OC)c1OC.Cl [GW494610] | 14%
11 | O=C(O)C(F)(F)F.O=c1[nH]ccc2nc(N[C@@H]3CCNC3)nc(Nc3ccc4c(c3)S(=O)(=O)CC4)c12 [GSK2181306] | 99.7%
12 | CN(C)c1ncnc2nc[nH]c12 [SKF-31736] | 31%
13 | O=C(Nc1n[nH]c2nc(-c3ccccc3O)ccc12)C1CC1 [SB-711880] | 0%
14 | CCNc1nccc(-c2c(-c3ccc(F)cc3)ncn2C2CCN(C)CC2)n1 | 0%
15 | O=C(O)C(F)(F)F.O=c1[nH]ccc2nc(N[C@@H]3CCNC3)nc(Nc3cc(Cl)cc(Cl)c3)c12 [GSK2188764] | 99.7%
16 | COC(=O)Nc1nc2cc(Oc3ccc(NC(=O)Nc4cccc(SC)c4)cc3)ccc2[nH]1.Cl [GW697999] | 55%
17 | Cc1cccc(Nc2nc(N[C@H]3CCCC[C@H]3N)ncc2C(N)=O)c1.Cl [GSK986310] | 82%
18 | COc1cc(Nc2nccc(N3CCC(NC(=O)Nc4ccc5c(c4)OCO5)C3)n2)cc(OC)c1OC (centres unmarked) [GSK1379766] | 44%
19 | CC(C)(C)c1ccc(C(=O)Nc2cn3cc(-n4ccnc4)ccc3n2)cc1 | 0%

Row | Compound | %Inh
20 | CC(C)NCC(Cc1ccccc1)NC(=O)c1cc(Br)c(-c2ccnc3[nH]ccc23)s1.Cl.Cl (centres unmarked) [GSK1383281] | 99.6%
21 | CSc1ccc(NC2=C(c3ccc(Cl)cc3)C(=O)NC2=O)cc1 [SB-317658] | 0%
22 | O=C(Nc1n[nH]c2cc(-c3cccs3)ccc12)C1CC1 [SB-731284] | 32%
23 | O=C(Nc1n[nH]c2nc(-c3cccc(O)c3)ccc12)C1CC1 [SB-711805] | 0%
24 | Cc1cc(-c2ccnc(Nc3cccc(C#N)c3)n2)cc(C)c1O [GSK1440913] | 0%
25 | Cc1ccc(-c2ccc3occ(-c4ccc(S(C)=O)cc4)c3c2)nn1 (centres unmarked) | 0%
26 | CN(C)CCNS(=O)(=O)c1ccc(-c2ccnc3[nH]ccc23)cc1 [GSK977620] | 98.3%
27 | COC(=O)Nc1nc2ccc(Oc3ccc(CC(=O)Nc4cc(C(F)(F)F)ccc4F)cc3)cc2[nH]1 [GW680903] | 12%
28 | Cl.Cl.NCC(NC(=O)c1cc(-c2cccnc2)c(-c2ccnc3[nH]ccc23)s1)c1ccccc1 (centres unmarked) [GSK1323434] | 99.4%
29 | CCn1c(-c2nonc2N)nc2c(-c3ccccc3)ncc(OCCCN)c21.O=C(O)C(F)(F)F.O=C(O)C(F)(F)F [GSK260205] | 98.4%
30 | Cc1ccc(NC(=O)c2cccc(N3CCCCC3)c2)cc1-c1ccc(C(=O)NCC2CC2)cc1 [GSK1917008] | 0%
31 | CN(c1ccc(NC(=O)N2CCN(CCCN3CCOCC3)CC2)cc1)c1ccnc(Nc2ccc(CS(C)(=O)=O)cc2)n1.Cl [GW830899] | 0%
32 | c1ccc(Oc2ccc(Nc3ccnc4cc(-c5ccc(CN6CCCCC6)o5)ccc34)cc2)nc1 [GW567143] | 0%
33 | Cc1ccc(NC(=O)c2ccc(Cl)c(Cl)c2)cc1-c1ccc(C(=O)Nc2ccncc2)cc1 [GSK1398460] | 0%
34 | Cc1ccccc1CC(=O)N1CCc2cc(-c3cn(C)c4ncnc(N)c34)ccc21 [GSK2603346] | 14%
35 | CNc1nccc(-c2ccc3c(N)n[nH]c3c2)n1 [GSK2206003] | 62%
36 | Nc1ncc(-c2cn[nH]c2)c2scc(-c3ccc4c(c3)CCN4C(=O)Cc3ccccc3)c12 [GSK2593067] | 36%
37 | COC(=O)Nc1nc2ccc(Oc3ccc(NC(=O)Nc4cc(C(F)(F)F)ccc4F)cc3)cc2[nH]1.Cl [GW654607] | 16%

System: ROS1
Conditions: concentration: 1 μM, replicates: in singlicate; n = 1

Row | Compound | %Inh
38 | Cc1ccc(Nc2ccnc(Nc3ccc(C)c(F)c3)n2)cc1O.Cl [GW582868] | 33%
39 | O=C(Nc1c(F)cccc1F)c1cc(C(=O)c2ccccc2F)c[nH]1 [GSK1326180] | 0%
40 | COc1cccc(CC(=O)N2CCc3cc(-c4cn(C)c5ncnc(N)c45)ccc32)c1 [GSK2608899] | 9%
41 | Cl.N#CCc1ccc(Nc2nccc(Nc3ccc(Oc4ccccc4)cc3)n2)cc1 [GW639905] | 0%
42 | Nc1ncc(-c2ccc3nccc(-c4ccncc4)c3c2)cc1S(=O)(=O)N1CCCCC1 [GSK1693850] | 43%
43 | COc1cc(Nc2nccc(N3CCC(NS(=O)(=O)c4ccc(NC(C)=O)cc4)CC3)n2)cc(OC)c1OC [GSK1379825] | 48%
44 | COc1cccc2c(-c3ccncc3)c(-c3ccc(F)cc3)nn12 [GW468513] | 0%
45 | CCn1cnc2c(NCc3ccccc3)ncnc21 [SKF-96418] | 0%
46 | COc1cccc(-c2nc(-c3ccccc3)[nH]c2-c2ccncc2)c1 [SB-610250] | 0%
47 | COc1cc(Nc2ccnc3cc(-c4ccncc4)ccc23)cc(OC)c1OC.Cl [GW494610] | 16%
48 | O=C(O)C(F)(F)F.O=c1[nH]ccc2nc(N[C@@H]3CCNC3)nc(Nc3ccc4c(c3)S(=O)(=O)CC4)c12 [GSK2181306] | 29%
49 | CN(C)c1ncnc2nc[nH]c12 [SKF-31736] | 0%
50 | O=C(Nc1n[nH]c2nc(-c3ccccc3O)ccc12)C1CC1 [SB-711880] | 0%
51 | CCNc1nccc(-c2c(-c3ccc(F)cc3)ncn2C2CCN(C)CC2)n1 | 0%
52 | O=C(O)C(F)(F)F.O=c1[nH]ccc2nc(N[C@@H]3CCNC3)nc(Nc3cc(Cl)cc(Cl)c3)c12 [GSK2188764] | 0%
53 | COC(=O)Nc1nc2cc(Oc3ccc(NC(=O)Nc4cccc(SC)c4)cc3)ccc2[nH]1.Cl [GW697999] | 0%
54 | Cc1cccc(Nc2nc(N[C@H]3CCCC[C@H]3N)ncc2C(N)=O)c1.Cl [GSK986310] | 62%
55 | COc1cc(Nc2nccc(N3CCC(NC(=O)Nc4ccc5c(c4)OCO5)C3)n2)cc(OC)c1OC (centres unmarked) [GSK1379766] | 36%
56 | CC(C)(C)c1ccc(C(=O)Nc2cn3cc(-n4ccnc4)ccc3n2)cc1 | 0%

Row | Compound | %Inh
57 | CC(C)NCC(Cc1ccccc1)NC(=O)c1cc(Br)c(-c2ccnc3[nH]ccc23)s1.Cl.Cl (centres unmarked) [GSK1383281] | 46%
58 | CSc1ccc(NC2=C(c3ccc(Cl)cc3)C(=O)NC2=O)cc1 [SB-317658] | 3%
59 | O=C(Nc1n[nH]c2cc(-c3cccs3)ccc12)C1CC1 [SB-731284] | 0%
60 | O=C(Nc1n[nH]c2nc(-c3cccc(O)c3)ccc12)C1CC1 [SB-711805] | 0%
61 | Cc1cc(-c2ccnc(Nc3cccc(C#N)c3)n2)cc(C)c1O [GSK1440913] | 64%
62 | Cc1ccc(-c2ccc3occ(-c4ccc(S(C)=O)cc4)c3c2)nn1 (centres unmarked) | 0%
63 | CN(C)CCNS(=O)(=O)c1ccc(-c2ccnc3[nH]ccc23)cc1 [GSK977620] | 48%
64 | COC(=O)Nc1nc2ccc(Oc3ccc(CC(=O)Nc4cc(C(F)(F)F)ccc4F)cc3)cc2[nH]1 [GW680903] | 0%
65 | Cl.Cl.NCC(NC(=O)c1cc(-c2cccnc2)c(-c2ccnc3[nH]ccc23)s1)c1ccccc1 (centres unmarked) [GSK1323434] | 20%
66 | CCn1c(-c2nonc2N)nc2c(-c3ccccc3)ncc(OCCCN)c21.O=C(O)C(F)(F)F.O=C(O)C(F)(F)F [GSK260205] | 0%
67 | Cc1ccc(NC(=O)c2cccc(N3CCCCC3)c2)cc1-c1ccc(C(=O)NCC2CC2)cc1 [GSK1917008] | 6%
68 | CN(c1ccc(NC(=O)N2CCN(CCCN3CCOCC3)CC2)cc1)c1ccnc(Nc2ccc(CS(C)(=O)=O)cc2)n1.Cl [GW830899] | 5%
69 | c1ccc(Oc2ccc(Nc3ccnc4cc(-c5ccc(CN6CCCCC6)o5)ccc34)cc2)nc1 [GW567143] | 0%
70 | Cc1ccc(NC(=O)c2ccc(Cl)c(Cl)c2)cc1-c1ccc(C(=O)Nc2ccncc2)cc1 [GSK1398460] | 20%
71 | Cc1ccccc1CC(=O)N1CCc2cc(-c3cn(C)c4ncnc(N)c34)ccc21 [GSK2603346] | 2%
72 | CNc1nccc(-c2ccc3c(N)n[nH]c3c2)n1 [GSK2206003] | 22%
73 | Nc1ncc(-c2cn[nH]c2)c2scc(-c3ccc4c(c3)CCN4C(=O)Cc3ccccc3)c12 [GSK2593067] | 9%
74 | COC(=O)Nc1nc2ccc(Oc3ccc(NC(=O)Nc4cc(C(F)(F)F)ccc4F)cc3)cc2[nH]1.Cl [GW654607] | 6%

Source: PMC5540273 (PLoS ONE, 2017)
